Reference: PubChem BioAssay (Tox21)
Records with an inconclusive call do not appear. A call without a number means that no potency is given here. Some structures have more than one record in an assay (separate samples or runs), and their calls can disagree. Calls of active or inactive are those of the source. Calls follow the shape of the full dose curve. Starred links: 1 amine or outer side, 2 acyl side, 3 side chain; linkers in the order of their positions; H or OH if unused. Positions of bridges follow the written chain, without caps; N, C: chain ends. Non-standard residues stand in square brackets, D forms with d. Residues, ends and D or L forms follow the SMILES beside them. Chains are numbered I, II in the order given. Actinocin(9to1) = Cc1c2oc3c(C)ccc(C(=O)[*:1])c3nc-2c(C(=O)[*:2])c(N)c1=O; NMeV = CN[C@H](C(=O)O)C(C)C; Sar = CNCC(=O)O

Key:
[1] = molecular target: Acetylcholinesterase (Homo sapiens) (UniProt P22303); assay: Acetylcholinesterase (AChE) small molecule antagonists: colormetric cell-based qHTS assay (AID 1347395); also: nearly all actives have a fitted effect of over 30% in size; also: potency is read from the fitted curve at half-maximal effect
Outline: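 AChE inhibition read colorimetrically via DTNB–thiocholine in SH-SY5Y cells. Compound 30 min, substrate 90 min, both 37 C.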

[2] = molecular target: Acetylcholinesterase (Homo sapiens) (UniProt P22303); assay: Acetylcholinesterase (AChE) small molecule antagonists: enzyme-based qHTS assay (AID 1347397); conditions: Potency: AChE enzyme activity inhibition; outcome: AChE enzyme activity inhibition; also: nearly all actives have a fitted effect of over 55% in size
Outline: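 Tox21 library chemicals are tested in qHTS format against recombinant human AChE. The enzyme, dispensed at 50 mU/mL, sits with compound for 30 min at room temperature. A DTNB–acetylthiocholine cocktail follows, and colour is read after 10 min.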

[3] = molecular target: Acetylcholinesterase (Homo sapiens) (UniProt P22303); assay: Acetylcholinesterase (AChE) small molecule antagonists: fluorescence cell-based qHTS assay (AID 1347398); conditions: Potency: AChE activity; outcome: AChE activity; also: nearly all actives have a fitted effect of over 50% in size; also: potency is read from the fitted curve at half-maximal effect
Outline: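 Cellular AChE inhibition: SH-SY5Y cells treated with test chemical for 30 min at 37 C, then acetylthiocholine hydrolysis followed over 40 min at room temperature via thiocholine-reactive Thiolite Green fluorescence (490/520 nm).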

[4] = molecular target: Acetylcholinesterase (Homo sapiens) (UniProt P22303); assay: Acetylcholinesterase (AChE) small molecule antagonists: enzyme-based qHTS assay with human liver microsomes (AID 1347399); conditions: Potency: qHTS inhibition; outcome: qHTS inhibition; also: nearly all actives have a fitted effect of over 60% in size
Outline: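 Recombinant human AChE (50 mU/mL in the enzyme mix) and human liver microsomes (0.25 mg/mL final) were preincubated with compound and NADPH (0.25 mg/mL final) for 30 min at 37 C. Acetylthiocholine/DTNB was then added; thiocholine was read colorimetrically after 10 min at room temperature.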

Chain of Acetylcholinesterase (Homo sapiens) (P22303 whole entry, looked up): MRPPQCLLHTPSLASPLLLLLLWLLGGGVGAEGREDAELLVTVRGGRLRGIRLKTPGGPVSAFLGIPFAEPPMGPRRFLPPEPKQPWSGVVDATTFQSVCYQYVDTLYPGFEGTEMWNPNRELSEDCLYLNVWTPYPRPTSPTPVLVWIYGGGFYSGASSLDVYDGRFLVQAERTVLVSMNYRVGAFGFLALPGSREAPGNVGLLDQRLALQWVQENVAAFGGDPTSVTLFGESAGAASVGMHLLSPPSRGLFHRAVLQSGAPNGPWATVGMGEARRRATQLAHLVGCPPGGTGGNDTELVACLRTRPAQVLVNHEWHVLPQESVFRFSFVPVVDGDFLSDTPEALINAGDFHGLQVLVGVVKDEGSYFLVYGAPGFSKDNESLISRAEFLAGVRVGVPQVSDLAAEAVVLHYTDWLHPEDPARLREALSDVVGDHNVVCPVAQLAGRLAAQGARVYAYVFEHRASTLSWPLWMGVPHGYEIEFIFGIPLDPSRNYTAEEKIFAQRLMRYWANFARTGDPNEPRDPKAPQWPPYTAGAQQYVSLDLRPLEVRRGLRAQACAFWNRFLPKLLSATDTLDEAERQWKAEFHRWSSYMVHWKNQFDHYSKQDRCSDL

Row | SMILES | Potency [1] | Potency [2] | Potency [3] | Potency [4] | activity, negative = inhibition [1] | activity change, negative = inhibition [2] | activity change, negative = inhibition [3] | activity change, negative = inhibition [4]
1 | N[C@@H](Cc1cc(I)c(O)c(I)c1)C(=O)O | inactive | inactive | inactive | inactive |  |  |  | 
2 | CC12CCC(CC1)C(C)(C)O2 | inactive | inactive | inactive | inactive |  |  |  | 
3 | CCCNCCC | inactive | inactive | inactive | inactive |  |  |  | 
4 | O=C(O)c1cccc(C(=O)O)n1 | inactive | inactive | inactive | inactive |  |  |  | 
5 | O=C(CO)[C@@H](O)[C@H](O)[C@H](O)CO | inactive | inactive | inactive | inactive |  |  |  | 
6 | CCCCCC1=CCCC1=O | inactive | inactive | 22.9 µM (active) and inactive | inactive |  |  |  | 
7 | CC(=O)Oc1ccccc1C(=O)O | inactive | inactive | inactive | inactive |  |  |  | 
8 | CCCCCCCCCCOS(=O)(=O)O | inactive | inactive | inactive | inactive |  |  |  | 
9 | CC(C)(O)CCc1ccccc1 | inactive | inactive | inactive | inactive |  |  |  | 
10 | O=C(O)CCCC(=O)O | 6.21 µM (active) and inactive | inactive | inactive | inactive |  |  |  | 
11 | CC(C)(C)C(=O)C(Oc1ccc(Cl)cc1)n1ccnc1 (centres undefined) | inactive | inactive | inactive | inactive |  |  |  | 
12 | CC(C)Cc1ccccc1 | inactive | inactive | inactive | inactive |  |  |  | 
13 | c1ccc2c(c1)CCC2 | inactive | inactive | inactive | inactive |  |  |  | 
14 | CC(=O)Oc1ccc2c(c1)CC[C@@H]1[C@@H]2CC[C@]2(C)[C@@H](O)CC[C@@H]12 | inactive | inactive | inactive | inactive |  |  |  | 
15 | CC1CCC(CO)CC1 (centres undefined) | inactive | inactive | inactive | inactive |  |  |  | 
16 | CCCCCCOc1cc(C)c(O)c(C)c1C | inactive | inactive | inactive | inactive |  |  |  | 
17 | Cc1c2oc3c(C)ccc(C(=O)N[C@@H]4C(=O)N[C@H](C(C)C)C(=O)N5CCC[C@H]5C(=O)N(C)CC(=O)N(C)[C@@H](C(C)C)C(=O)O[C@@H]4C)c3nc-2c(C(=O)N[C@@H]2C(=O)N[C@H](C(C)C)C(=O)N3CCC[C@H]3C(=O)N(C)CC(=O)N(C)[C@@H](C(C)C)C(=O)O[C@@H]2C)c(N)c1=O (I: T[dV]P[Sar][NMeV] / II: T[dV]P[Sar][NMeV]; ester I:1-I:C, II:1-II:C; linker I:N-II:N via Actinocin(9to1)) | inactive | inactive | inactive | inactive |  |  |  | 
18 | N[C@@H](Cc1cc(I)c(Oc2cc(I)c(O)c(I)c2)c(I)c1)C(=O)O | inactive | inactive | inactive | inactive |  |  |  | 
19 | CO/N=C(/C(=O)N[C@@H]1C(=O)N2C(C(=O)O)=C(Cn3nnc(C)n3)CS[C@H]12)c1csc(N)n1 | inactive | inactive | inactive | inactive |  |  |  | 
20 | NCCNCCN | inactive | inactive | inactive | inactive |  |  |  | 
21 | CCCCCCCC(=O)OCC | inactive | inactive | inactive | inactive |  |  |  | 
22 | C=C[Si]1(C)O[Si](C)(C=C)O[Si](C)(C=C)O[Si](C)(C=C)O1 (centres undefined) | inactive | inactive | inactive | inactive |  |  |  | 
23 | CC(C)COC(=O)/C=C/c1ccccc1 | inactive | inactive | inactive | inactive |  |  |  | 
24 | CN(C)CCCN | inactive | inactive | inactive | inactive |  |  |  | 

Row | SMILES | Potency [1] | Potency [2] | Potency [3] | Potency [4] | activity, negative = inhibition [1] | activity change, negative = inhibition [2] | activity change, negative = inhibition [3] | activity change, negative = inhibition [4]
25 | CC(O)C(=O)O (centres undefined) | inactive | inactive | inactive | inactive |  |  |  | 
26 | CCCCCCCCCCCCOCCO | inactive | inactive | inactive | inactive |  |  |  | 
27 | Nc1ccc(/C=C/c2ccc(N)cc2S(=O)(=O)O)c(S(=O)(=O)O)c1 |  |  |  |  | -0.352% [at 0.435 µM] (inactive) | -0.809% [at 0.435 µM] (inactive) | 2.35% [at 0.439 µM] (inactive) | -0.084% [at 0.435 µM] (inactive)
28 | OCC(O)CS (centres undefined) | inactive | inactive | inactive | inactive |  |  |  | 
29 | CCNC(=S)NCC | inactive | inactive | inactive | inactive |  |  |  | 
30 | Cc1cccc(N(C)C(=S)Oc2ccc3c(c2)C2CCC3C2)c1 (centres undefined) | inactive | inactive | inactive | inactive |  |  |  | 
31 | CCC1CCC(CCC(=O)O)C1 (centres undefined) | inactive | inactive | inactive | inactive |  |  |  | 
32 | Cc1ccc(NC(=O)N(C)C)cc1NC(=O)N(C)C | inactive | inactive | inactive | inactive |  |  |  | 
33 | O=C(c1cc(O)c(O)c(O)c1)c1ccc(O)c(O)c1O | inactive | inactive | inactive | inactive |  |  |  | 
34 | O=c1[nH]c2ccc(Cl)cc2o1 | inactive | inactive | inactive | inactive |  |  |  | 
35 | CC(C)c1ccc(C(C)C)cc1 | inactive | inactive | inactive | inactive |  |  |  | 
36 | CC[C@H]1OC(=O)[C@H](C)[C@@H](O[C@H]2C[C@@](C)(OC)[C@@H](O)[C@H](C)O2)[C@H](C)[C@@H](O[C@@H]2O[C@H](C)C[C@H](N(C)C)[C@H]2O)[C@](C)(O)C[C@@H](C)/C(=N\OCOCCOC)[C@H](C)[C@@H](O)[C@]1(C)O | inactive | inactive | inactive | inactive |  |  |  | 
37 | CCCCN(CCN(CCCC)C(=O)N1CCOCC1)C(=O)N1CCOCC1 | inactive | inactive | inactive | inactive |  |  |  | 
38 | O=C(c1ccc(O)cc1)c1ccc(O)c(O)c1O | inactive | inactive | inactive | inactive |  |  |  | 
39 | Oc1c(Cl)cc(Cl)c(Cl)c1Cl | inactive | inactive | inactive | inactive |  |  |  | 
40 | C=CCCCCCCCC | inactive | inactive | inactive | inactive |  |  |  | 
41 | CC(C)CC(=O)C1C(=O)c2ccccc2C1=O | inactive | inactive | inactive | inactive |  |  |  | 
42 | CC1(C)[C@H]2CC[C@](C)(C2)[C@H]1O | inactive | inactive | inactive | inactive |  |  |  | 
43 | CCc1ccc(C)cc1 | inactive | inactive | inactive | inactive |  |  |  | 
44 | Cc1cccc(N)n1 | inactive | inactive | inactive | inactive |  |  |  | 
45 | COc1ccc(NC(C)=O)cc1 | inactive | inactive | inactive | inactive |  |  |  | 
46 | CCOc1cc(OCC)c(C(C)=O)cc1OCC | inactive | inactive | inactive | inactive |  |  |  | 
47 | O=C1C=CC(=O)O1 | inactive | inactive | inactive | inactive |  |  |  | 
48 | Cc1cc(C)c(N=Nc2c(O)c(S(=O)(=O)O)cc3cc(S(=O)(=O)O)ccc23)cc1C |  |  |  |  | 0.116% [at 10.5 µM] (inactive) | 0.136% [at 10.5 µM] (inactive) | -0.662% [at 10.5 µM] (inactive) | 0.432% [at 10.5 µM] (inactive)

Row | SMILES | Potency [1] | Potency [2] | Potency [3] | Potency [4] | activity, negative = inhibition [1] | activity change, negative = inhibition [2] | activity change, negative = inhibition [3] | activity change, negative = inhibition [4]
49 | O=S(=O)(O)c1ccc2nc(-c3ccccc3)[nH]c2c1 | inactive | inactive | inactive | inactive |  |  |  | 
50 | C[C@@H](C1=C(CCN(C)C)Cc2ccccc21)c1ccccn1 | inactive | inactive | inactive | inactive |  |  |  | 
51 | C[C@H]1[C@H](NC(=O)/C(=N/OC(C)(C)C(=O)O)c2csc(N)n2)C(=O)N1S(=O)(=O)O (stereo in doubt) | inactive | inactive | inactive | inactive |  |  |  | 
52 | NC=O | inactive | inactive | inactive | inactive |  |  |  | 
53 | CCCCCCCC/C=C\CCCCCCCC(N)=O | inactive | inactive | inactive | inactive |  |  |  | 
54 | CC(CN1CC(=O)NC(=O)C1)N1CC(=O)NC(=O)C1 (centres undefined) | inactive | inactive | inactive | inactive |  |  |  | 
55 | CCCCCCCCCCCCCCCCN | inactive | inactive | inactive | inactive |  |  |  | 
56 | CCCCCCCCCCC1CO1 (centres undefined) | inactive | inactive | inactive | inactive |  |  |  | 
57 | CS(=O)(=O)CCNCc1ccc(-c2ccc3ncnc(Nc4ccc(OCc5cccc(F)c5)c(Cl)c4)c3c2)o1 | inactive | inactive | inactive | inactive |  |  |  | 
58 | CCCCCC(=O)OCC | inactive | inactive | inactive | inactive |  |  |  | 
59 | CO[Si](CCCNCCNCCN)(OC)OC | inactive | inactive | inactive | inactive |  |  |  | 
60 | C[C@]12C=CC(=O)C=C1[C@@H](F)C[C@@H]1[C@@H]2[C@@H](O)C[C@@]2(C)[C@H]1CC[C@]2(O)C(=O)CO | inactive | inactive | inactive | inactive |  |  |  | 
61 | O=C(O)c1cccc(Cl)c1Cl | inactive | inactive | inactive | inactive |  |  |  | 
62 | O=C(O)CC(=O)O | inactive | inactive | inactive | inactive |  |  |  | 
63 | N[C@@H](CSSC[C@H](N)C(=O)O)C(=O)O |  |  |  |  | 3.18% [at 0.435 µM] (inactive) | 0.405% [at 0.435 µM] (inactive) | 2.04% [at 0.439 µM] (inactive) | -2.13% [at 0.435 µM] (inactive)
64 | C=CC(=O)CC | inactive | inactive | inactive | inactive |  |  |  | 
65 | Cc1cc(S(=O)(=O)O)c(N)cc1Cl | inactive | inactive | inactive | inactive |  |  |  | 
66 | Cc1ccc(C(C)C)cc1 | inactive | inactive | inactive | inactive |  |  |  | 
67 | CC(=O)N[C@@H](CCC(N)=O)C(=O)O | inactive | inactive | inactive | inactive |  |  |  | 
68 | COc1ccc2c(c1)c(CC(=O)O)c(C)n2C(=O)c1ccc(Cl)cc1 | inactive | inactive | inactive | inactive |  |  |  | 
69 | CCCCCOC(=O)COc1cc(N2C(=O)C3=C(CCCC3)C2=O)c(F)cc1Cl | inactive | inactive | inactive | inactive |  |  |  | 
70 | CCc1cccc2c(CCO)c[nH]c12 | inactive | inactive | inactive | inactive |  |  |  | 
71 | CC(C)(C)NC[C@H](O)COc1cccc2c1CCCC2=O | inactive | inactive | inactive | inactive |  |  |  | 
